Screens (PubChem)
Compounds with a hit are over-represented: about 4% of the library has one in this group of screens.
GDH-TPI counter-1: counter-screen for M. tuberculosis FBA inhibitors: GDH-TPI coupled enzymes; GDH-TPI coupled enzyme counterscreen, NADH absorbance; inhibition, % at 4.8 µM; hit rate 1.2% among 360,000; AID 588335; in the data active = inhibition above about 30%
Rv3671c inh: Rv3671c (M. tuberculosis) protease inhibition | P9WHR9 | inhibition, % at 5.96 µM | hit rate 0.048% among 320,000 | AID 2606; in the data active = inhibition above about 38%;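 note: extracellular domain of Rv3671c used as enzyme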
Target sequence (P9WHR9 whole entry, looked up, the tested form may be a part): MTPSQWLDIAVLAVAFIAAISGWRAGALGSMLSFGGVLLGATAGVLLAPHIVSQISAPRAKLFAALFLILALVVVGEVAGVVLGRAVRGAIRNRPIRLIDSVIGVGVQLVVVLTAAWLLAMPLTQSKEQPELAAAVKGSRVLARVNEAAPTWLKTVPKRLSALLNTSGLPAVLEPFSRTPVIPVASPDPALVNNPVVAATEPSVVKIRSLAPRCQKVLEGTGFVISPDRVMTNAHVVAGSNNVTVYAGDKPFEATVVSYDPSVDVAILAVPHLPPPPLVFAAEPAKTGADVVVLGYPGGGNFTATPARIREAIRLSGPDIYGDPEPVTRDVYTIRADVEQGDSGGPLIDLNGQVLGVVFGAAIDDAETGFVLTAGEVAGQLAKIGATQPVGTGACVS
RecA splice inh: Mtb RecA intein splicing inhibition; P9WHJ3; cell-free RecA intein splicing, fluorescence; inhibition, % (concentration not given with the values); hit rate 0.75% among 290,000; in the data active = inhibition above about 30%
Mtb bLac sens: beta-lactam sensitization of Mtb H37Rv; AID 434955; hit rate 0.27% among 330,000; inhibition, % at 25 µM; M. tuberculosis H37Rv growth with meropenem, percent inhibition; call rule not given here;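 note: growth measured after seven days incubation then overnight dye step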
UGM FP inh: Mtb UDP-galactopyranose mutase inhibition. purified UGM, fluorescence polarization probe displacement. inhibition, % at 10 µM. hit rate 0.06% among 320,000. AID 504406; in the data active = inhibition above about 10%, passing the limit was not always enough
FBA Mtb inh: inhibitors of M. tuberculosis fructose-bisphosphate aldolase; hit rate 2.3% among 360,000; purified M. tuberculosis FBA, fluorescence read-out; P9WQA3; inhibition, % at 1 µM; AID 588726
Target sequence (P9WQA3 whole entry, looked up): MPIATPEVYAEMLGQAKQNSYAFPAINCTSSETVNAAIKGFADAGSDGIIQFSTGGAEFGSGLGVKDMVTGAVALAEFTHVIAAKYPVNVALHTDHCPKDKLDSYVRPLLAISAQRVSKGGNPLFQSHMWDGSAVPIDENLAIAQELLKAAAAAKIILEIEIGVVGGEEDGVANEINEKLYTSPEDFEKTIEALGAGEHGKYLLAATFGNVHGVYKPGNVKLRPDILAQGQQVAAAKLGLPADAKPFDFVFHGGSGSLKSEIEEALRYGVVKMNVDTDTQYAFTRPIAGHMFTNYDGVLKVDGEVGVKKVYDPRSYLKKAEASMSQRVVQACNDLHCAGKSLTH
Mtb FBA inh conf: confirmation of M. tuberculosis fructose-bisphosphate aldolase inhibitors | shares compounds with FBA Mtb inh | purified M. tuberculosis FBA, fluorescence read-out | inhibition, % at 1 µM | hit rate 78% among 5,600
GDH-TPI counter-2: GDH-TPI inhibition counter-screen for FBA inhibitors; shares compounds with FBA Mtb inh; GDH-TPI coupled enzyme counterscreen, fluorescence; inhibition, % at 1 µM; hit rate 81% among 5,600; in the data active = inhibition above about 10%
Of the large screens only hits and unclear results are named; the others gave an inactive call (follow-up assays come after a bar, where shown). Cut-off read from the data, not from the text of the source, unless noted: active = inhibition above about 27%; inactive = the rest.

COc1cc(OC)cc(-c2c(C#Cc3ccsc3)c3cc(-c4ccc(C(N)=O)cc4)ccc3n2C)c1	FBA Mtb inh 32 (no result: RecA splice inh) | Mtb FBA inh conf 36 | GDH-TPI counter-2 16
CCCn1nnc(NC(=S)NC(=O)c2cccs2)n1	FBA Mtb inh 37.4 | Mtb FBA inh conf 39.2 | GDH-TPI counter-2 24.7
Cc1c(Cc2ccccc2)c(=O)oc2cc(OCC(=O)NC(Cc3ccc(Cl)cc3)C(=O)O)ccc12 (stereo not given)	FBA Mtb inh 92.3 | Mtb FBA inh conf 170.0 | GDH-TPI counter-2 150.9
Cc1nc2oc3c(NCC4CCCO4)ncnc3c2c2c1COC(C)(C)C2 (stereo not given)	FBA Mtb inh 102 | Mtb FBA inh conf active | GDH-TPI counter-2 185
CCC1NC(=O)c2cccnc2-n2c1nc1ccc(OC)cc1c2=O (stereo not given)	none (no result: Rv3671c inh, RecA splice inh, Mtb bLac sens, UGM FP inh)
O=C(Nc1ccon1)Nc1cccc(Cl)c1Cl	none
CCSc1ccc(-c2cc(NC=O)c3ncc(-c4cccc(C(=O)NCCN(C)C)c4)n3c2)cc1	none (no result: Rv3671c inh, RecA splice inh, Mtb bLac sens, UGM FP inh)
CCN(CC)CCN(Cc1cc2cc3c(cc2[nH]c1=O)OCO3)C(=S)NCCCOC	FBA Mtb inh 39 | Mtb FBA inh conf 97 | GDH-TPI counter-2 81
COc1ccc(CCNC(=S)N2CCC(Cc3ccccc3)CC2)cc1OC	none
COc1ccccc1N1CCN(Cc2ccccc2)CC1	none
N#Cc1cnn2c(-c3ccccc3)ccnc12	FBA Mtb inh 66 | Mtb FBA inh conf active | GDH-TPI counter-2 active
O=C(Cc1cccs1)Nc1ccc(-c2nnc(-c3ccco3)o2)cc1	FBA Mtb inh 49.3 | Mtb FBA inh conf 82.9 | GDH-TPI counter-2 67.0
Nc1ccc2ccccc2c1	FBA Mtb inh 28 (no result: Rv3671c inh, RecA splice inh, Mtb bLac sens, UGM FP inh) | Mtb FBA inh conf 40 | GDH-TPI counter-2 34
Cn1cnc(S(=O)(=O)Nc2ccccc2C(=O)NCC2CC2)c1	FBA Mtb inh 29 | Mtb FBA inh conf 82 | GDH-TPI counter-2 64
CC1(C)CC(=O)C=C(c2ccc(COC(=O)Cc3ccccc3)cc2)C1=O	none (no result: Rv3671c inh, RecA splice inh, Mtb bLac sens, UGM FP inh)
CSc1ccccc1C(=O)OCC(=O)Nc1cccnc1Cl	none (no result: RecA splice inh)
CC1(C)CC(=O)C2=C(C1)c1c(ccc3ccccc13)NC2c1ccc(Br)o1 (stereo not given)	FBA Mtb inh 31 | Mtb FBA inh conf 174 | GDH-TPI counter-2 148
O=C(Nc1nc2nccc(-c3ccccc3)n2n1)c1ccccc1	none
COc1ccc(CCNc2c3ccccc3nc3ccccc23)cc1OC	FBA Mtb inh 54.7 | Mtb FBA inh conf active | GDH-TPI counter-2 active
CN(Cc1cn(-c2ccccc2)nc1-c1cc2ccccc2o1)C(=O)CCC(=O)O	FBA Mtb inh 45.5 | Mtb FBA inh conf inactive | GDH-TPI counter-2 inactive
N#CCC(=O)Nc1ccc(C(=O)NCc2ccccn2)cc1	FBA Mtb inh 27.0 (no result: RecA splice inh) | Mtb FBA inh conf 114.0 | GDH-TPI counter-2 72.4
CCn1c(C)nc2cc(-c3nnc(-c4c(-c5ccccc5)noc4C)o3)ccc21	none
CCOC(=O)c1c(-c2ccccc2)oc2ccc(OC(C)=O)cc12	FBA Mtb inh 43.0 | Mtb FBA inh conf inactive | GDH-TPI counter-2 inactive
CS(=O)(=O)c1ccccc1-c1nnc(NC(=O)c2cccc(N3C(=O)CCC3=O)c2)o1	none (no result: UGM FP inh)
CN(C)CCn1c(SCc2ccccc2C#N)nc2c(sc3ccccc32)c1=O	FBA Mtb inh 50 | Mtb FBA inh conf 75 | GDH-TPI counter-2 59
Clc1ccccc1-c1cccc2nccn12	FBA Mtb inh 35 (no result: Rv3671c inh, RecA splice inh, Mtb bLac sens, UGM FP inh) | Mtb FBA inh conf inactive | GDH-TPI counter-2 inactive
O=C1CCCc2c1ccc1ccccc21	none (no result: Rv3671c inh, RecA splice inh, Mtb bLac sens, UGM FP inh)
Cc1noc2ncnc(N3CCCC3)c12	none
CCOc1ccc(-c2nc(C#N)c(N3CCCCCC3)o2)cc1	FBA Mtb inh 99.8 | Mtb FBA inh conf 45.6 | GDH-TPI counter-2 42.3
CN[C@H]1C[C@H]2c3[nH]c4ccc(-c5cccc(C)c5)cc4c3CCN2C[C@H]1[C@H](C)O	none (no result: Rv3671c inh, RecA splice inh, Mtb bLac sens, UGM FP inh)
Cc1cc(C)c2nc(-c3ccccn3)cc(C(=O)NCc3ccco3)c2c1	FBA Mtb inh 50.7 | Mtb FBA inh conf active | GDH-TPI counter-2 198.7
CCOc1cc(/C=N/NC(=O)COc2ccc(C)cc2)ccc1OC(=O)c1cccs1	none
C=CCCC(=O)N1C[C@H]2CON(C)[C@H]2C[C@H]1c1cccc(N2CCOCC2)c1	none (no result: Rv3671c inh, RecA splice inh, Mtb bLac sens, UGM FP inh)
COc1ccc2c(c1)c(=O)oc1c(C)c(OC(C)C(=O)NCC3CCC(C(=O)O)CC3)ccc12 (stereo not given)	FBA Mtb inh 35 | Mtb FBA inh conf 92 | GDH-TPI counter-2 81
CC1(C)Cc2c(c(-c3ccccc3)[nH]c(=O)c2C#N)CS1	FBA Mtb inh 29 | Mtb FBA inh conf 44 | GDH-TPI counter-2 50
CCCNC(=O)c1ccc2nc(-c3ccccc3)c(-c3ccccc3)nc2c1	FBA Mtb inh 31 | Mtb FBA inh conf 62 | GDH-TPI counter-2 41
CN(C)c1ccc(/C=C/c2ccc3c4ccccc4ccc3[n+]2-c2ccccc2)cc1	FBA Mtb inh 36 (no result: Rv3671c inh, RecA splice inh, Mtb bLac sens, UGM FP inh) | Mtb FBA inh conf 122 | GDH-TPI counter-2 101
Cc1cc(=O)oc2cc(NC(=O)C(C)Oc3ccc(F)cc3)ccc12 (stereo not given)	FBA Mtb inh 33 | Mtb FBA inh conf 177 | GDH-TPI counter-2 144
COc1ccc(CN(C)CC(=O)Nc2ccccc2C(=O)NC2CC2)cc1F	none (no result: RecA splice inh)
Cc1cc(=O)oc2cc(NC(=O)C(C)N3C(=O)C4CCCCC4C3=O)ccc12 (stereo not given)	FBA Mtb inh 85 (no result: RecA splice inh) | Mtb FBA inh conf 65 | GDH-TPI counter-2 35
Nc1nc2nccc(-c3ccccn3)n2n1	FBA Mtb inh 39 | Mtb FBA inh conf active | GDH-TPI counter-2 active
Cc1ccc(-n2c(C)nnc2SCC(=O)N(C)C2CCS(=O)(=O)C2)cc1 (stereo not given)	none (no result: RecA splice inh)
O=C(c1cccs1)N1CCc2c([nH]c3ccccc23)C1c1ccccn1 (stereo not given)	FBA Mtb inh 34 | Mtb FBA inh conf inactive | GDH-TPI counter-2 inactive
COC(=O)c1ccc2nc(-c3ccc(S(C)(=O)=O)cc3)cn2c1	FBA Mtb inh 35.7 | Mtb FBA inh conf 140.6 | GDH-TPI counter-2 142.2
CC1(C)Cc2c(c(-c3ccco3)[nH]c(=O)c2C#N)CS1	FBA Mtb inh 30 | Mtb FBA inh conf inactive | GDH-TPI counter-2 17
NC(=O)c1nsc(C(=O)N(c2ccccc2)C(C(=O)NCC2CCCO2)c2ccc(F)cc2)c1N (stereo not given)	none
CCN(CC)CCCNc1nc(-n2nc(C)cc2C)nc2sc3c(c12)CC(C)(C)OC3	none
CN(C)c1nnc(-c2ccc(Cl)cc2)o1	FBA Mtb inh 66.4 | Mtb FBA inh conf active | GDH-TPI counter-2 active
CN(C)P(=O)(Nc1cccc2ccccc12)Nc1cccc2ccccc12	none (no result: RecA splice inh)
CC(C)C(=O)Nc1c2c(nc3ccccc13)N(C)CC2	FBA Mtb inh 74 | Mtb FBA inh conf active | GDH-TPI counter-2 active
CC(C)(C)c1ccc(S(=O)(=O)Nc2ccc(C(=O)N3CCCC3)cc2)cc1	none (no result: Rv3671c inh)
CCCc1nnc(NC(=O)CCC(=O)N2CCN(c3ccccc3)CC2)s1	none
